Rows were chosen to be rich in hits. Some 8.2% of all compounds tested hit in one or more screens of this group.
MCF10A rereplic: DNA re-replication induction in MCF 10a cells; MCF 10A DNA re-replication, Hoechst nuclear intensity, 48 h; Potency, µM (doses to about 46.1 µM), for the others: at the highest dose activity, positive = re-replication, most hits filed as activators; actives 2.9% (n = 350,000); further: % of control where 0% means no effect; nearly all actives have a fitted effect of over 50% in size
KB-V1 cytotox: kills drug-selected multidrug resistant KB-V1 cells. KB-V1 MDR cells viability, CellTiter-Glo, 72 h. Potency, µM (doses to about 46.1 µM), actives largely listed as cytotoxic. AID 1347076. actives 3.4% (n = 400,000); further: on the % scale 0 is the no-effect control and ±100 the full control effect; nearly all actives have a fitted effect of over 60% in size
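Following 72 h at 37 degrees C with compound, KB-V1 cell viability was read by CellTiter-Glo luminescence, medium being phenol-red-free DMEM plus 10% FBS; concentration-response parameters came from normalized, curve-fitted qHTS data.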
KB-3-1 tox: KB-3-1 parental cell cytotoxicity; KB-3-1 viability, CellTiter-Glo ATP luminescence, 72 h; Potency, µM (titrated, usually from 46.1 µM), hits mostly cytotoxic; actives 1.4% (n = 400,000); further: on the % scale 0 is the no-effect control and ±100 the full control effect; nearly all actives have a fitted effect of over 60% in size
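KB-3-1 cells, DMEM (no phenol red) + 10% FBS; compound by pin transfer, 72 h, 37 °C. Readout: CellTiter-Glo luminescence after 10 min. Data normalized, curve-fitted.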
SW480 rerep: DNA re-replication induction in SW480 cells; SW480 DNA re-replication, Hoechst DNA content imaging, 48 h; Potency, µM (top dose mostly 46.1 µM), inactives show at the highest dose re-replication activation, usual class: activators; actives 1.8% (n = 340,000); AID 624297; further: % of control where 0% means no effect; nearly all actives have a fitted effect of over 55% in size
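DNA re-replication was detected as more nuclei of elevated Hoechst intensity after 48 hr exposure to compound (23 nL pinned per well of 250 cells).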
ELG1 DNA repair: blocks ELG1-dependent DNA repair in HEK293T cells; HEK293T ELG1-luciferase reporter, luminescence, 16 h; DNA damage induced by 5-fluorouridine; Potency, µM (doses to about 46.1 µM), inactives show at the highest dose activity change, negative = inhibition, usual class: inhibitors; actives 2.3% (n = 330,000); further: on the % scale 0 is the no-effect control and ±100 the full control effect; nearly all actives have a fitted effect of over 55% in size
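Quantitative HTS, concentration-response format. 2,000 cells/well co-treated with 5-fluorouridine and compound, 16 hr in 5% CO2 at 37 °C; ONE-Glo luminescence read after 30 min.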
An asterisk follows results filed as active; ! = not active in a repeat; [ ] = dose if it differs, or a comment. The call rests on the fitted dose curve; in most records, active means well fitted curve in the direction sought with a large enough effect; inconclusive means small, poorly fitted or top-dose-only effect, or another doubt; inactive means no such curve, though single readings can be large; an effect the other way counts as inactive or inconclusive. Potency means the concentration at half of the fitted maximal effect.

For O=C(CCl)NC(=O)NC12CC3CC(CC(C3)C1)C2 the results were MCF10A rereplic inconclusive, KB-V1 cytotox inactive, KB-3-1 tox inactive and ELG1 DNA repair 16µM*.
CCN1C(=O)[C@@H]2Cc3c([nH]c4ccccc34)C(c3ccc(OC)cc3)N2C1=S (stereo partly specified) was read as MCF10A rereplic 21µM*, KB-V1 cytotox inconclusive, KB-3-1 tox inconclusive, SW480 rerep inconclusive and ELG1 DNA repair inconclusive.
For O=C(CCl)N(c1ccc(Cl)cc1)c1c[nH]c2ccccc12 the results were MCF10A rereplic 2.6µM*, KB-V1 cytotox 18µM*, KB-3-1 tox inconclusive, SW480 rerep 21µM* and ELG1 DNA repair 26µM*.
CN(c1ccc(C(=O)NCCSCc2c(F)cccc2Cl)cc1)S(C)(=O)=O was read as MCF10A rereplic inconclusive, KB-V1 cytotox inactive, KB-3-1 tox inactive, SW480 rerep -4% and ELG1 DNA repair 13µM*.
`CCOc1ccc(Br)cc1S(=O)(=O)Nc1cccc(S(=O)(=O)Nc2ccccc2C(=O)O)c1` gave MCF10A rereplic 0%, KB-V1 cytotox inactive, KB-3-1 tox inactive, SW480 rerep -3% and ELG1 DNA repair 0%.
COc1ccc(C(=O)CSc2nnc(CNc3ccc(C)cc3C)o2)cc1 was read as MCF10A rereplic inconclusive, KB-V1 cytotox inactive, KB-3-1 tox inactive, SW480 rerep -1% and ELG1 DNA repair -3%.
Screening Cc1ccc2c(c1)c1c(n2CC(O)CN2CCCCC2C)CCCC1 (stereo unspecified) returned MCF10A rereplic inconclusive, KB-V1 cytotox inactive, KB-3-1 tox inconclusive, SW480 rerep 18µM* and ELG1 DNA repair -13%.
COc1ccc(C2CC(C(C)(C)C)=NN2c2ccc(S(N)(=O)=O)cc2)cc1 (stereo unspecified) was read as MCF10A rereplic 12%, KB-V1 cytotox inactive, KB-3-1 tox inactive, SW480 rerep -15% and ELG1 DNA repair 8%.
COc1ccc(CNC(=O)c2ccc3c(c2)NC(=O)C(CS(=O)(=O)Cc2ccccc2Cl)N3)cc1 (stereo unspecified) was read as KB-V1 cytotox inconclusive and KB-3-1 tox inactive.
CCN(CC)C(=O)[C@H]1C[C@H](CC(=O)NCc2ccco2)C(=O)N2CCc3c([nH]c4cc(-c5ccco5)ccc34)[C@]12C was read as MCF10A rereplic inconclusive, KB-V1 cytotox inactive, KB-3-1 tox inactive, SW480 rerep 1% and ELG1 DNA repair 18µM*.
For C[C@@H](CSc1ccccc1)CN1CC[C@H](NC(=O)OCc2ccccc2)CCC1=O the results were MCF10A rereplic inconclusive, KB-V1 cytotox inconclusive, KB-3-1 tox inactive, SW480 rerep 5% and ELG1 DNA repair inconclusive.
COc1ccc(-c2ccc(C(C)=O)cc2)cc1[C@H]1[C@@H]2C=CCC[C@@]2(C)C(=O)N1Cc1ccccc1 was read as MCF10A rereplic 25%, KB-V1 cytotox inconclusive, KB-3-1 tox inconclusive, SW480 rerep -16%[9.22 µM] and ELG1 DNA repair 21µM*.
Screening COc1ccccc1N(C)S(=O)(=O)c1ccc(Cl)c(C(=O)NNC(=O)c2ccccc2O)c1 returned MCF10A rereplic 12%, KB-V1 cytotox inactive, KB-3-1 tox inconclusive, SW480 rerep 3% and ELG1 DNA repair 26%.
For COc1ccccc1NC(=O)C(C)OC(=O)CSCC(=O)Nc1cc(C)on1 (stereo unspecified) the results were MCF10A rereplic 11%, KB-V1 cytotox inactive, KB-3-1 tox inactive, SW480 rerep -11% and ELG1 DNA repair 10%.
`CSc1ncc(C(=O)Nc2ccccc2C(=O)c2ccccc2)c(C)n1` gave KB-V1 cytotox inactive and KB-3-1 tox inactive.
`Cc1ccc(OC(=O)c2snnc2C)cc1C` gave KB-V1 cytotox inactive and KB-3-1 tox inactive.
For COc1cccc2[nH]c3c(=O)[nH]cnc3c12 the results were MCF10A rereplic -11%, KB-V1 cytotox inconclusive, KB-3-1 tox inactive, SW480 rerep -3% and ELG1 DNA repair 12%.
CC(=O)Oc1ccc(C2=Cc3ccc(OC(C)=O)cc3OC2C)cc1 (stereo unspecified) was read as MCF10A rereplic 4.1µM*, KB-V1 cytotox inconclusive, KB-3-1 tox inconclusive and SW480 rerep inconclusive.
`CC(C)CCOc1ccc(C(=O)NN2C(=O)NC3(CCCCC3)C2=O)cc1` gave MCF10A rereplic 7%, KB-V1 cytotox inconclusive, KB-3-1 tox inactive, SW480 rerep -4% and ELG1 DNA repair -4%.
